NR5A2 inv ag = LRH-1 (NR5A2) inverse agonists, primary screen, cell-based, luminescence, HEK293T, StAR-luciferase reporter. 360,000 tested, 0.13% active. LRH-1 transfected, 24 h. inhibition, % at 3.6 µM. Nuclear receptor subfamily 5 group A member 2 (Homo sapiens), O00482;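 active = inhibition above the mean inhibition of all tested compounds plus 3 SD, cut at about 73% in these data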;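 note: 0% = DMSO wells and 100% = reporter-only cells lacking LRH-1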
NCOA2 inhibitor = inhibition of GAL4-SRC2 driven luciferase reporter, primary screen, SRC2 inhibitor project, cell-based, luminescence; HEK293 GAL4-SRC2 luciferase reporter; inhibition, % at 9 µM; 370,000 tested, 0.17% active;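 active = inhibition above the mean inhibition of all tested compounds plus 3 SD, set per campaign, cut at about 52% in these data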;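 note: 0% = DMSO treated cells and 100% = cells given Gossypol at 36 µM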
Target sequence (Q15596 whole entry, looked up, the tested form may be a part): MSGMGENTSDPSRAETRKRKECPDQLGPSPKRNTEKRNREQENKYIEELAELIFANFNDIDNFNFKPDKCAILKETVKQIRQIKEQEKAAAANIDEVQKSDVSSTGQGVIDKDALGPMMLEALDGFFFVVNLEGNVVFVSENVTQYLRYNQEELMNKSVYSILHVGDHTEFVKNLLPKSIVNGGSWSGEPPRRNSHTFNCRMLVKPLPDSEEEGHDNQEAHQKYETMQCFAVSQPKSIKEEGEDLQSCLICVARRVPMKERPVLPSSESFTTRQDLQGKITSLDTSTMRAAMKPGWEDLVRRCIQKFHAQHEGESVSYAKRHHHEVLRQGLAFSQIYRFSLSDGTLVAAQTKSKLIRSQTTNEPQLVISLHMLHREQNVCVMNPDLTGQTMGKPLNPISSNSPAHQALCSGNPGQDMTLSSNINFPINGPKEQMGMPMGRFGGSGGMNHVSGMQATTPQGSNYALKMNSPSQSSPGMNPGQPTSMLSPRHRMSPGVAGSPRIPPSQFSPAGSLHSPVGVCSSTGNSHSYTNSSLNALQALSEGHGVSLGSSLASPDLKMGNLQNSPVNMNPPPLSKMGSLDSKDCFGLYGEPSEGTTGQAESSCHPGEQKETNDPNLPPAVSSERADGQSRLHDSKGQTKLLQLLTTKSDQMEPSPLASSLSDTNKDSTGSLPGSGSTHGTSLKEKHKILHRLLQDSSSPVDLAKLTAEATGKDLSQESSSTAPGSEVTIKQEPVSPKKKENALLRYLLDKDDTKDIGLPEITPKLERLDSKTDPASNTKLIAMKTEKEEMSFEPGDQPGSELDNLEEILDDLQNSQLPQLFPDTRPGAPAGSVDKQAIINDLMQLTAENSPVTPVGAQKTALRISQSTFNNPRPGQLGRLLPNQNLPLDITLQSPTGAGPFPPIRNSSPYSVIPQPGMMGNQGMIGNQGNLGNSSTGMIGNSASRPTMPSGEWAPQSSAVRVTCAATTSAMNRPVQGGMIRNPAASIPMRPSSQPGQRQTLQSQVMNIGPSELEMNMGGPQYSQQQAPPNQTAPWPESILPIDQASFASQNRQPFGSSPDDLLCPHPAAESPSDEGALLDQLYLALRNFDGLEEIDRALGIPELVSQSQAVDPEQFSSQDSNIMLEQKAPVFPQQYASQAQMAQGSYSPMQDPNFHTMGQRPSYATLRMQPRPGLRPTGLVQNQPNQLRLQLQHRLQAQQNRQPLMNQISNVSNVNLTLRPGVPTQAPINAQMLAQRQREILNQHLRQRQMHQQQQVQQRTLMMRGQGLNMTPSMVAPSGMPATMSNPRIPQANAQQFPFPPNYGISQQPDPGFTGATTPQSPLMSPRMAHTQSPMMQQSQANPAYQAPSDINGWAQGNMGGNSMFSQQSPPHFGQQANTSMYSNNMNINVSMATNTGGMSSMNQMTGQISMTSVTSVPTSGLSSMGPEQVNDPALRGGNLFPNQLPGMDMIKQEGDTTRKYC
SRC3 inh = SRC3 coactivator transcriptional activity inhibitors, primary screen, cell-based, luminescence; Nuclear receptor coactivator 3 (Homo sapiens), Q9Y6Q9; HEK293 GAL4-SRC3 luciferase reporter; inhibition, % at 3.6 µM; 360,000 tested, 0.17% active;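 active = inhibition above a per-campaign cutoff, the mean of all compounds plus 3 SD, cut at about 60% in these data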;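 note: 0% = DMSO-treated cells and 100% = gossypol-treated cells at 36 µM; higher means less SRC3-driven luciferase light from the GAL4 reporter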
COUP-TFII inh = NR2F2 transcriptional activity inhibitors, primary screen, cell-based, luciferase reporter, HEK293T, luminescence. COUP transcription factor 2 (Homo sapiens), P24468. 370,000 tested, 0.7% active. inhibition, % at 8.6 µM. HEK293T NGFI-A luciferase reporter;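 active = inhibition above a per-plate cutoff, mean inhibition of test wells between control levels plus 3 SD, cut at about 38% in these data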;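 note: cells cotransfected with COUP-TFII expression vector driving the NGFI-A reporter; 0% = median of COUP-TF2 test wells and 100% = reporter-only cells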
SRC1 inh = SRC1 coactivator transcriptional activity inhibitors, primary screen, cell-based, luminescence; Nuclear receptor coactivator 1 (Homo sapiens), Q15788; HEK293 GAL4-SRC1 luciferase reporter; inhibition, % at 3.6 µM; 360,000 tested, 0.12% active; AID 588354, 2011;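 active = inhibition above the campaign mean plus 3 SD, with each screening campaign given its own cutoff, cut at about 60% in these data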;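 note: 0% = DMSO treated cells and 100% = gossypol at 36 µM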
Gal4-VP16 ctr = Gal4-VP16 luciferase reporter inhibitors, counter-screen for COUP-TFII antagonist project, cell-based, luminescence, HEK293; shares compounds with COUP-TFII inh; inhibition, % at 8.5 µM; 2,500 tested, 25% active; AID 687007, 2013; in the data active = inhibition above about 13%
NR2F2 inh conf = NR2F2 transcriptional activity inhibitors, confirmation, cell-based, luciferase reporter, HEK293, triplicate; inhibition, % at 8.5 µM; 2,500 tested, 45% active; shares compounds with COUP-TFII inh; HEK293 NGFI-A luciferase reporter, luminescence;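 active = mean inhibition over three repeats above a set limit taken from the earlier primary screen, cut at about 38% in these data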;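 note: 100% = cells given the luciferase reporter alone without the COUP-TF2 vector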
* marks the source's active call; other numbers are inactive results; nt = no result given. A selection: hits, their analogues and other compounds. The true share with any hit is near 0.81%.

SMILES	NR5A2 inv ag	NCOA2 inhibitor	SRC3 inh	COUP-TFII inh	SRC1 inh	Gal4-VP16 ctr	NR2F2 inh conf
COc1ccc(-n2nnnc2C(c2cc3ccccc3o2)N2CCC(n3c(=O)[nH]c4ccccc43)CC2)cc1 (stereo unspecified)	44.2	41.7	59.5	98.9*	37.0	-3.3	60.3*
CC(C)(O)/C=C/C(=O)C(C)(O)C1C(O)CC2(C)C3CC=C4C(C=C(O)C(=O)C4(C)C)C3(C)C(=O)CC12C (stereo unspecified)	72.2	75.3*	67.0*	43.7*	2.5	60.9*	64.5*
O=[N+]([O-])c1ccc(N2CCOCC2)c2c1no[n+]2[O-]	91.7*	97.0*	91.4*	89.2*	77.6*	62.2*	-105.5
COc1ccc(C(O)(c2ccccc2)c2ccncc2)cc1 (stereo unspecified)	-40.1	6.0	8.3	9.4	-6.7	nt	nt
N=Cc1c(O)n(-c2ccccc2)c(=O)n(-c2ccccc2)c1=O	13.2	-16.7	5.7	16.2	5.8	nt	nt
c1ccc(-c2cc(-c3ccccc3)[n+](-c3ccccc3)c(-c3ccccc3)c2)cc1	57.4	16.8	65.7*	72.7*	35.2	15.2*	45.0*
c1ccc(Cc2cnc(N3CCNCC3)nc2)cc1	nt	3.1	nt	3.3	nt	nt	nt
Cc1cc(O)c2c(c1)C(=O)[C@@]13C(=C2O)C(=O)[C@H]2C(O)[C@@H]1[C@H]1C(O)[C@@H]3C(=O)C3=C(O)c4c(O)cc(C)cc4C(=O)[C@@]312 (stereo partly specified)	nt	-13.6	nt	40.7*	nt	6.0	28.2
COC(=O)C1=C(c2ccc(-c3ccccc3)c(F)c2)C[C@@H]2CC[C@H]1N2C(=O)N1CCCCC1	38.0	44.8	43.3	63.9*	13.7	20.2*	53.6*
Cc1ccccc1-[n+]1c(-c2ccccc2)cc(-c2ccccc2)cc1-c1ccccc1	69.8	29.8	66.6*	68.4*	43.8	22.2*	76.9*
O=P(N1CC1)(N1CC1)N1CCc2ccccc21	11.8	8.9	-1.5	6.8	-4.1	nt	nt
COc1ccc2c(c1)C1(C)CCN(C)CC(C1)C2O (stereo unspecified)	8.8	14.9	15.8	5.8	6.3	nt	nt
COc1ccc(CN2Cc3cnnn3-c3ccccc3C2c2ccccc2)cc1 (stereo unspecified)	-9.1	14.8	7.2	9.5	12.3	nt	nt
COc1ccc(CNCCc2c(C)[nH]c3ccc(OC(F)(F)F)cc23)c(OC)c1	26.2	21.2	7.2	51.5*	7.0	1.7	44.8*
COC(=O)C1=C(c2ccc3ccccc3c2)C[C@@H]2CC[C@H]1N2C(=O)NC(C)C	-5.7	-16.5	-3.0	11.7	-2.5	nt	nt
NC1=NC(=O)N2CC12 (stereo unspecified)	-24.8	23.4	0.6	2.4	-18.0	nt	nt
CN1C2CCC1/C(=C/c1ccccn1)C(=O)/C2=C\c1ccccn1	3.1	65.2*	50.2	63.4*	-51.5	67.8*	84.8*
O=c1[nH]c(=S)[nH]c(O)c1N=Nc1ccc2c(c1)OCCO2	-68.0	-41.0	-48.5	-3.0	-115.6	nt	nt
CCN1CCN(c2ncnc3ccc(Br)cc23)CC1	18.8	38.6	38.4	42.0*	50.5	11.0	23.2
CC1C(OC(=O)CCC(=O)NC(C)(C)CO)O[C@H]2OC3(C)CC[C@H]4[C@H](C)CCC1C24OO3 (stereo partly specified)	90.5*	5.6	53.5	45.6*	54.6	7.3	49.7*
COC(=O)[C@@]1(O)c2c(oc3cccc(O)c3c2=O)C=C[C@H]1O	nt	-20.6	nt	-17.6	nt	nt	nt
CCCCN=C[C@]12CCC(O)CC1(O)CCC1[C@@H]2CC[C@]2(C)[C@H](C3C=CC(=O)O3)CCC12O (stereo partly specified)	97.1*	42.3	80.2*	62.6*	77.6*	38.7*	68.7*
C[C@]12CC[C@H]3[C@@H](CC[C@]4(O)C[C@@H](O)CC[C@]34C=O)[C@@]1(O)CC[C@@H]2C1=CC(=O)OC1	102.5*	53.4*	81.9*	77.6*	71.4*	32.9*	67.2*
Cc1cc(OCC(=O)NC(Cc2ccc(Cl)cc2)C(=O)O)c2c3c(c(=O)oc2c1)CCC3 (stereo unspecified)	-15.5	-28.4	9.8	10.1	-9.1	nt	nt
CCOC(=O)[C@]12Cc3cc(Cl)ccc3[C@H]1N(C)C(=O)c1ccccc12	-46.3	2.5	nt	4.9	nt	nt	nt
SMILES	NR5A2 inv ag	NCOA2 inhibitor	SRC3 inh	COUP-TFII inh	SRC1 inh	Gal4-VP16 ctr	NR2F2 inh conf
COC(=O)[C@@H]1[C@@H](C(=O)OC)C2(c3ccccc3-c3ccccc32)N(c2ccc(Cl)cc2)N1C#N	12.9	12.4	47.7	47.0*	6.8	49.7*	46.8*
COC(=O)C1=C(c2ccc(-c3ccccc3)c(F)c2)C[C@@H]2CC[C@H]1N2C(=O)N1CCCC1	39.7	18.6	12.5	66.9*	5.3	-4.6	47.1*
CC(C)(C)n1nnnc1C1CN=C(c2ccccc2)c2cc(Cl)ccc2N1 (stereo unspecified)	nt	-1.1	nt	1.3	nt	nt	nt
O=P(Oc1ccc(-c2ccccc2)cc1)(N1CC1)N1CC1	-6.3	12.2	-48.7	1.7	-9.0	nt	nt
C[C@H]1CCC/C=C/[C@@H]2C[C@H](O)C[C@H]2[C@@H](O)/C=C/C(=O)O1	61.2	22.6	57.3	52.8*	18.2	18.0*	30.7
N#CC1c2ccccc2-n2nncc2CN1Cc1cc(Cl)cc(Cl)c1 (stereo unspecified)	93.3*	85.8*	90.7*	83.8*	82.7*	56.0*	64.4*
CN(C)c1ccc(-[n+]2c(-c3ccccc3)cc(-c3ccccc3)cc2-c2ccccc2)cc1	89.6*	-1.9	82.5*	85.8*	59.0	27.3*	90.0*
CCC(C)N1C(=O)/C(=C/c2ccc3c(c2)CCN3CCCCl)C(=O)NC1=S (stereo unspecified)	27.8	-1.7	6.5	22.6	-11.0	nt	nt
CC(=Nc1ccccc1N)c1c(O)n(C)c(=O)[nH]c1=O	-99.6	-25.7	-94.8	-29.2	-82.7	nt	nt
c1ccc(CCN2CCC3CCNC3C2)cc1 (stereo unspecified)	nt	-30.4	nt	-25.5	nt	nt	nt

Compound activity deposited in PubChem BioAssay by The Scripps Research Institute Molecular Screening Center.
